Records with an inconclusive call do not appear. Where a call stands in place of a potency, no number is given. Calls of active or inactive are those of the source. Calls come from the whole dose curve; as a rule, active = well fitted cell-killing curve with a large enough effect in the repeat runs; inconclusive = weak or mixed curves, or effect the other way; inactive = flat fitted curve, though single readings scatter.
Assay: cAMP Responsive Elements (CRE) small molecule antagonists, cell-based qHTS assay: qHTS cell viability counter screen (AID 2060913); note: nearly all actives have a fitted effect of over 40% in size
Settings: CRE-bla HEK293T viability, CellTiter-Glo luminescence, 5 h; series mostly up to 92.4 µM
Method in brief: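 CRE-bla HEK293T cells (2,000/well, 18 h) given compound plus NKH477 0.25 uM final for 3 h at 37C; viability counter-screen by CellTiter-Glo luminescence in same wells after 30 min.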
Potency is the fitted concentration of half-maximal effect.

Compound	Potency
O=[N+]([O-])c1ccc(Cl)c(Cl)c1	inactive
OC(c1ccc(F)cc1)(c1cncnc1)c1ccccc1Cl (stereo not given)	inactive
CCC1(c2ccccc2)C(=O)N(COC)C(=O)N(COC)C1=O	inactive
CCCN(CC)CC1COC2(CCC(C(C)(C)C)CC2)O1 (stereo not given)	inactive
CCC(C)(CC)c1cc(NC(=O)c2c(OC)cccc2OC)on1	inactive
CCN(CC)c1c([N+](=O)[O-])cc(C(F)(F)F)c(N)c1[N+](=O)[O-]	54.5 µM (active)
OCCSSCCO	inactive
C[N+](=O)[O-]	inactive
O=CCCl	inactive
CCC[N+]1(C)CCCC1	inactive
Cc1ccc(N(SC(F)(Cl)Cl)S(=O)(=O)N(C)C)cc1	inactive
CCCCC(CC)COC(=O)c1ccccc1C(=O)OCC(CC)CCCC (stereo not given)	inactive
CC(=O)[C@H]1CC[C@H]2[C@@H]3CC[C@H]4C[C@](C)(O)CC[C@]4(C)[C@H]3CC[C@]12C	inactive
CNCC(=O)c1ccc(O)c(O)c1	inactive
COc1ccc2c(c1OC)CN1CCc3cc4c(cc3C1C2)OCO4 (stereo not given)	inactive
O=C(Nc1ccc(F)cc1F)c1cccnc1Oc1cccc(C(F)(F)F)c1	inactive
COP(=S)(OC)Oc1ccc([N+](=O)[O-])cc1Cl	inactive
CC(C)Br	inactive
O=c1n(Cl)c(=O)n(Cl)c(=O)n1Cl	inactive
O=C(CCl)NCO	inactive

Compound	Potency
O=C(NC(=O)c1c(F)cccc1F)Nc1ccc(OC(F)(F)C(F)OC(F)(F)F)c(Cl)c1 (stereo not given)	inactive
C[C@]12CC[C@H]3[C@@H](CCC4=CC(=O)CC[C@@H]43)[C@@H]1CC[C@@H]2OC(=O)CCc1ccco1	inactive
OCCCBr	inactive
O=C1C2(Cl)C3(Cl)C4(Cl)C(Cl)(Cl)C5(Cl)C3(Cl)C1(Cl)C5(Cl)C24Cl (stereo not given)	60.1 µM (active)
CCOP(=S)(S)OCC	inactive
CN1CC[C@]23c4c5ccc(O)c4O[C@H]2[C@@H](O)CC[C@H]3[C@H]1C5	inactive
COc1cccc2c1C(=O)c1c(O)c3c(c(O)c1C2=O)C[C@@](O)(C(=O)CO)CC3OC1CC(N2CCOC(OC)C2)C(O)C(C)O1 (stereo not given in full)	inactive
[Cl][Sn]([c]1ccccc1)([c]1ccccc1)[c]1ccccc1	2.59 µM (active)
C=C(C)C(=O)OCCCCOC(=O)C(=C)C	inactive
CN1CCc2cc(Cl)c(O)cc2[C@H]2c3ccccc3CC[C@@H]21	inactive
CC(C=O)Cc1ccc2c(c1)OCO2 (stereo not given)	inactive
CC(C)Oc1cccc(NC(=O)c2ccccc2C(F)(F)F)c1	inactive
Cc1cccc(C)c1NC1=NCCCS1	inactive
ClC(Cl)C(Cl)(Cl)Cl	inactive
O=C(NC(=O)c1c(F)cccc1F)Nc1cc(Cl)c(OC(F)(F)C(F)F)c(Cl)c1	inactive
CON(C)C(=O)Nc1ccc(Cl)c(Cl)c1	inactive
O=C(CBr)c1ccccc1	inactive
ClCc1ccc(Cl)cc1Cl	inactive
c1ccc2c(c1)[nH]c1cnccc12	inactive
C[C@]12CC[C@@H]3c4ccc(OC(=O)N(CCCl)CCCl)cc4CC[C@H]3[C@@H]1CC[C@@H]2O	inactive

Reference: PubChem BioAssay (Tox21)
